Rows were chosen to be rich in hits. Some 11% of all compounds tested hit in one or more screens of this group.
IMPase Li inh = membrane-permeable IMPase blocker, potentiated with lithium | AID 1457 | actives 0.35% (n = 210,000) | Potency, µM (doses to about 59.4 µM), usual class: inhibitors | CHO-M1 cells, IP1 TR-FRET (IP-One), carbachol + lithium; active means well fitted curve in the direction sought with a large enough effect; inconclusive means small, poorly fitted or top-dose-only effect, or another doubt; inactive means no such curve, though single readings can be large; an effect the other way counts as inactive or inconclusive;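 further: IP1 builds up when IMPase is blocked and the TR-FRET signal falls; nearly all actives have a fitted effect of over 50% in size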
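Concentration–response in CHO-M1 cells, lithium-potentiated; 30 min at 37C. IP1 detected by competitive TR-FRET after 10 min lysis at RT. Hill-fitted AC50.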
HPGD inh = inhibitors of human 15-hydroxyprostaglandin dehydrogenase (HPGD); P15428; purified HPGD, NADH fluorescence kinetic, PGE2 substrate; Potency, µM, usual class: inhibitors; actives 4.3% (n = 150,000); AID 894
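20 nM HPGD preincubated 15 min at room temperature with compound in 50 mM Tris-HCl pH 8, 0.01% Tween 20. Started with 1 mM NAD+ and 30 uM prostaglandin E2; NADH fluorescence (360/450 nm) read 5 times over 30-s intervals, last minus first.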
IMPase cell inh = IMPase inhibition in cells; P97697; 120,000 tested, under 10 active; CHO-M1 cells, IP1 accumulation, HTRF TR-FRET ratio; inhibition (IP1 accumulation), % at 46.1 µM; active means well fitted curve in the direction sought with a large enough effect in the signal ratio, not every such curve was filed as active; inconclusive means small, poorly fitted or top-dose-only effect, or a change in a side signal; inactive means no such curve, though single readings can be large or run the other way; the % refers to the signal ratio;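 further: cells stimulated with carbachol in lithium chloride buffer; higher means more IMPase inhibition seen as more IP1 and lower FRET ratio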
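CHO-M1 cells (CHO stably expressing M1 receptor), compound up to 46 uM final, stimulated with carbachol (50 uM as added) in buffer with 50mM LiCl, pH 7.4, 30 min at 37C. Cytosolic IP1 read by TR-FRET; AC50 from Hill fits.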
PNC assembly inh = inhibitors of perinucleolar compartment assembly | PC3M PTB-GFP, PNC prevalence imaging, 16 h; stronger effect = lower value | activity change (PNC), negative = inhibition, % at 10 µM | actives 3.1% (n = 140,000);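 active means readout at or below -70, meaning at least 70% loss of cells showing the perinucleolar compartment, a nuclear body marking cancer cells; inconclusive means readout between -30 and a set limit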
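Compounds are pinned in duplicate onto adhered PC3M cells stably expressing GFP-tagged PTB and incubated 16 h at 37 C. Cells are then fixed, nuclei stained with Hoechst, and PNC-positive cells counted.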
12-hLO inh = inhibitors of human 12-lipoxygenase (ALOX12); P18054; purified 12-hLO, xylenol orange hydroperoxide absorbance; Potency, µM (highest dose often 57.1 µM), usual class: inhibitors; actives 0.12% (n = 150,000); AID 1452; active means well fitted curve in the direction sought with a large enough effect; inconclusive means small, poorly fitted or top-dose-only effect, or another doubt; inactive means no such curve, though single readings can be large; an effect the other way counts as inactive or inconclusive; further: nearly all actives have a fitted effect of over 55% in size
Target sequence (P18054 whole entry, looked up): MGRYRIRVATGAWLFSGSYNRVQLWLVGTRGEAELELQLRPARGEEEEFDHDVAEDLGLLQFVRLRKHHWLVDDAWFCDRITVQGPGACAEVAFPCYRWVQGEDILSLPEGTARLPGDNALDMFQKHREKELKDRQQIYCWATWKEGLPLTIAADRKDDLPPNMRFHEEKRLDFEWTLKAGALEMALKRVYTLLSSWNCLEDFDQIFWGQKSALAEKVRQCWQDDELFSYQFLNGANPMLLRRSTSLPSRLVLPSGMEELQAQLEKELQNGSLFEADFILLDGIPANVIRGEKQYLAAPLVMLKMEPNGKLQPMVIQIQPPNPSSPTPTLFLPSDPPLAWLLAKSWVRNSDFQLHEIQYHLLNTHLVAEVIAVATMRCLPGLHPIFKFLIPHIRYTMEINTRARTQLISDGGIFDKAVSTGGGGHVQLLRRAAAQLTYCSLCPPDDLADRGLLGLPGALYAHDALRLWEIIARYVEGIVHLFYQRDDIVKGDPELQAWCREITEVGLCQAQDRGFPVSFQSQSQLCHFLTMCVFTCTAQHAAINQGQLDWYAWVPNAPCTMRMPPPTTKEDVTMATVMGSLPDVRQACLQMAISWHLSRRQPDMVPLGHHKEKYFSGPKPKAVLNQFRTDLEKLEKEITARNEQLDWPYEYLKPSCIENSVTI
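Hydroperoxide output read as Fe(III)-xylenol orange absorbance, 573-to-405 nm ratio, after 30 min reaction with 40 uM arachidonic acid. Enzyme: 150 nM purified human 12hLO, 15 min compound preincubation; 25 mM Hepes pH 7.0, room temperature.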
ALDH1A1 block = ALDH1A1 (human) enzyme inhibition; P00352; Purified ALDH1A1, NADH fluorescence, propionaldehyde substrate; Potency, µM (series often up to 75.3 µM), most hits filed as inhibitors; actives 7.3% (n = 220,000); AID 1030
Large screens that a line does not name were inactive; ! = a repeat was not active. Unless noted, the call rests on the fitted dose curve; in most records, active means well fitted inhibition curve with a large enough effect (not every such curve was filed as active); inconclusive means small, poorly fitted or top-dose-only effect, or another doubt; inactive means no such curve, though single readings can be large or run the other way.

COc1cc(N2CCOCC2)ccc1C=C1C(=O)NC(=O)NC1=O	HPGD inh 32µM, PNC assembly inh inconclusive, ALDH1A1 block 13µM
COc1ccc(OCc2n[nH]c(=S)n2Cc2ccco2)cc1	ALDH1A1 block inconclusive (no result: HPGD inh, IMPase cell inh, PNC assembly inh, 12-hLO inh)
CN1C[C@H](C(=O)N[C@@]2(C)O[C@@]3(O)[C@H]4CCCN4C(=O)[C@@H](Cc4ccccc4)N3C2=O)C=C2c3cccc4[nH]cc(c34)C[C@@H]21	none (no result: IMPase cell inh, PNC assembly inh)
[Cd+2].[Cl-].[Cl-]	HPGD inh 8.9µM, 12-hLO inh 28µM, ALDH1A1 block 4µM (no result: IMPase cell inh, PNC assembly inh)
CS(=O)(=O)O[C@H]1CN2CCC1CC2	none (no result: IMPase cell inh, PNC assembly inh)
Cc1cc(C=O)c(C)n1C(C)C	ALDH1A1 block 14µM (no result: HPGD inh, IMPase cell inh, PNC assembly inh, 12-hLO inh)
O=C(c1ccncc1)N1CCC2(CC1)CN(Cc1ccccc1)C2	none (no result: IMPase cell inh, PNC assembly inh)
CCSCC[C@H](N)C(=O)O	none (no result: IMPase cell inh, PNC assembly inh)
Clc1nc(Cl)nc(Cl)n1	ALDH1A1 block 2.2µM (no result: IMPase cell inh, PNC assembly inh)
O=C(O)C[C@H]1OCC=C2CN3CC[C@]45c6ccccc6N[C@@H]4[C@H]1[C@H]2C[C@H]35	none (no result: IMPase cell inh, PNC assembly inh)
C1CNC2NCCNC2N1 (centres undefined)	PNC assembly inh -100
COc1ccc(C[C@@H](N)c2ccc(OC)cc2)cc1	none (no result: IMPase cell inh, PNC assembly inh)
O=C1NC(=O)C(=Cc2ccc3c(c2)OCO3)C(=O)N1	ALDH1A1 block inconclusive (no result: HPGD inh, IMPase cell inh, PNC assembly inh, 12-hLO inh)
Cc1cccc(C)c1OCc1n[nH]c(=S)n1N	ALDH1A1 block 25µM (no result: HPGD inh, IMPase cell inh, PNC assembly inh, 12-hLO inh)
Cn1c(O)c(C(=O)c2ccccc2)c(=O)n(C)c1=O	none
Clc1cc(Cl)c(Cl)c(Cl)c1	ALDH1A1 block inconclusive (no result: IMPase cell inh, PNC assembly inh)
CN1CCc2cc(O)cc3c2C1Cc1ccc(O)c(O)c1-3 (centres undefined)	HPGD inh inconclusive, ALDH1A1 block inconclusive (no result: IMPase cell inh, PNC assembly inh, 12-hLO inh)
C/C(=N\Nc1ccccc1)c1c(O)n(Cc2ccccc2)c(=O)[nH]c1=O	HPGD inh 28µM
COc1ccc(-c2cc(-c3ccccc3)[n+](C)c(-c3ccccc3)c2)cc1	ALDH1A1 block inconclusive (no result: HPGD inh, IMPase cell inh, PNC assembly inh, 12-hLO inh)
CCCOc1ccc(N2C(=O)CC(N3CC=C(c4ccccc4)CC3)C2=O)cc1 (centres undefined)	ALDH1A1 block 10µM (no result: HPGD inh, IMPase cell inh, PNC assembly inh, 12-hLO inh)
CCOc1cc(C=C2C(=O)NC(=O)NC2=O)ccc1OCC(=O)N1CCOCC1	ALDH1A1 block 35µM (no result: IMPase cell inh)
O=[N+]([O-])C(Br)Br	HPGD inh inconclusive, ALDH1A1 block 1.4µM (no result: IMPase cell inh, PNC assembly inh)
CN(C)c1ccc2c(c1)N=C(c1ccco1)OP2(=S)N1CCOCC1 (centres undefined)	HPGD inh 18µM, ALDH1A1 block 8.9µM
CCOC(=O)c1c(C)n(CCN2CCN(C)CC2)c2ccc(OC)cc12	IMPase cell inh inconclusive
CN1C(=O)C(=Cc2ccccc2OCc2ccc(Cl)cc2)C(=O)N(C)C1=O	HPGD inh 22µM, ALDH1A1 block 18µM (no result: IMPase cell inh)
COc1ccc(N)cc1	ALDH1A1 block inconclusive (no result: IMPase cell inh, PNC assembly inh)
Cc1ccc(C(=O)C2CN3CCC2CC3)cc1 (centres undefined)	ALDH1A1 block 28µM
COc1ccc(P2(=O)Nc3ccccc3N2)cc1	HPGD inh 25µM, IMPase cell inh inconclusive
C=C(CC1CC(O)[C@]2(C)OC3CC4OC5C[C@]6(C)O[C@]7(C)CCC8OC9C[C@]%10(C)OC%11C(C)=CC(=O)OC%11CC%10OC9C[C@@H](C)C8OC7CC6O[C@]5(C)C/C=C\C4OC3CC2O1)C(=O)O (some centres undefined)	ALDH1A1 block 4µM (no result: HPGD inh, IMPase cell inh, PNC assembly inh, 12-hLO inh)
CCC1(CCSC(=N)N)C(=O)NC(=O)NC1=O	none (no result: IMPase cell inh, PNC assembly inh)
O=C1NC(=O)N(c2ccccc2F)C(=O)/C1=C/c1ccc(Oc2ccc([N+](=O)[O-])cn2)cc1	ALDH1A1 block inconclusive (no result: HPGD inh, IMPase cell inh, PNC assembly inh, 12-hLO inh)
Oc1ccc2c3c1O[C@@H]1[C@@H](O)CC[C@]4(O)[C@H](C2)N(CC2CCC2)CC[C@@]314	none (no result: IMPase Li inh, HPGD inh, PNC assembly inh, ALDH1A1 block)
CC(=Nc1c(C)n(C)n(-c2ccccc2)c1=O)c1c(O)n(Cc2ccccc2)c(=O)[nH]c1=O	HPGD inh 20µM
COc1cccc(Oc2c(C)oc3cc(OC(=O)N(C)C)ccc3c2=O)c1	IMPase Li inh inconclusive, ALDH1A1 block 22µM
COc1ccc2c(c1)c(CCN1CCOCC1)c(C)n2C(=O)c1cccc(Cl)c1Cl	HPGD inh 28µM (no result: IMPase cell inh, PNC assembly inh)
COc1c(C)cc(C(=O)C2CCCN(Cc3ccccn3)C2)cc1C (centres undefined)	ALDH1A1 block 32µM (no result: HPGD inh, IMPase cell inh, PNC assembly inh, 12-hLO inh)

Source: PubChem
